# Results from PubChem BioAssay (NCATS).
# Records with an inconclusive call do not appear. Unmarked numbers belong to inactive results. The source made the active and inactive calls. The call rests on the fitted dose curve; in most records, active means well fitted inhibition curve with a large enough effect; inconclusive means small, poorly fitted or top-dose-only effect; inactive means flat fitted curve, though single readings scatter.
# What was measured:
# CRL-7250 = normal cell line; assay: Cytotoxic Profiling of Annotated Libraries Using Quantitative High-Throughput Screening (AID 1296008); conditions: Five cell lines viability, CellTiter-Glo ATP luminescence, 48-72 h; max response: hits give low values; further: potency means the concentration at half of the fitted maximal effect; on max response: on the % scale 0 is the no-effect control and ±100 the full control effect
# Procedure, shortened: (§1)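 Cells exposed to compounds for 48 or 72 hr at 37 degrees Celsius. Viability read as ATP-coupled luminescence with CellTiter-Glo after 10 min at room temperature.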
# HaCat [1] = assay: as above; conditions: Five cell lines viability, CellTiter-Glo ATP luminescence, 48-72 h; max response: hits give low values
# Procedure, shortened: as §1
# KB-3-1 = assay: as above; conditions: Five cell lines viability, CellTiter-Glo ATP luminescence, 48-72 h; max response: hits give low values
# Procedure, shortened: as §1
# HACAT [2] = assay: qHTS assay to identify novel small-molecules to repurpose for Merkel cell carcinoma treatment (AID 1296009); conditions: MCC and control cell lines, CellTiter-Glo viability, 72 h; at 44.8 µM (top of the series) unless noted
# Procedure, shortened: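 CellTiter-Glo luminescence after 72 hr compound exposure at 37 degree celsius gave cell viability. Libraries NPC and MIPE were run as 8- and 11-point dose responses; RLUs normalized to DMSO (negative) and no-cell (cytotoxicity) controls.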
# NIH3T3 = assay: Cytotoxic Profiling of Annotated Libraries Using Quantitative High-Throughput Screening (AID 1296008); conditions: Five cell lines viability, CellTiter-Glo ATP luminescence, 48-72 h; max response: hits give low values; further: potency means the concentration at half of the fitted maximal effect; on max response: on the % scale 0 is the no-effect control and ±100 the full control effect
# Procedure, shortened: as §1
# Further: nearly all actives have a fitted effect of over 60% in size.
smiles,measurement,setting,value
CCC(C)C(=O)Oc1cc(C)ccc1C1(COC(=O)C(C)C)CO1 (stereo not drawn),max response,CRL-7250,-0.891%
same,outcome,HaCat [1],inactive
same,max response,KB-3-1,-3.14%
same,outcome,HACAT [2],inactive
O=C(Nc1ccccc1)c1ccc(Nc2nnc(-c3ccc(O)cc3)c3ccccc23)cc1,max response,CRL-7250,-21.4%
same,max response,HaCat [1],-7.55%
same,max response,NIH3T3,-26.5%
CC(=O)OC1C(OC(=O)c2ccccc2)C2C(=C(C)CCC2(C)C)C23CCC(C)(C2)C(=O)CC13 (stereo not drawn),max response,CRL-7250,-34.2%
same,max response,HaCat [1],-3.85%
same,max response,NIH3T3,-18.4%
CCC(C)CNCC(=O)N1CCc2sccc2C1COc1cccc(C)c1 (stereo not drawn),max response,CRL-7250,-0.461%
same,max response,HaCat [1],1.97%
same,max response,NIH3T3,-25.4%
Cc1csc(N(C(=O)CSc2ccc(-c3ccccc3)nn2)C2CC2)n1,max response,CRL-7250,-10.7%
same,outcome,HaCat [1],inactive
same,max response,KB-3-1,-2.9%
same,outcome,HACAT [2],inactive
COC(=O)C[C@H]1[C@]2(C)C3=C(C)[C@H](c4ccoc4)C[C@H]3O[C@@H]2[C@H](O)C2[C@](C)(C(=O)OC)C=CC(=O)[C@@]21C (stereo partly drawn),max response,CRL-7250,-6.81%
same,max response,HaCat [1],-7.74%
same,max response,NIH3T3,3.36%
O=C1c2ccc(Nc3ccc(F)cc3F)cc2CCc2ccc(OCC(O)CO)cc21 (stereo not drawn),max response,CRL-7250,-2.8%
same,max response,HaCat [1],0.902%
same,max response,NIH3T3,-2.95%
CC1(C)OC[C@H](NC(=O)Nc2ccc(Br)cc2Br)[C@H](c2ccccc2)O1,outcome,CRL-7250,inactive
same,max response,HaCat [1],-5.94%
same,max response,NIH3T3,0.948%
O=C(NS(=O)(=O)c1ccc(Br)s1)c1ccc(Cl)cc1Cl,max response,CRL-7250,-22.3%
same,max response,HaCat [1],3.71%
same,max response,NIH3T3,-6.08%
COc1c2c(nc3occc13)C(CC=C(C)C)(OC)C(O)CC2 (stereo not drawn),max response,CRL-7250,-11.5%
same,max response,HaCat [1],-1.05%
same,max response,NIH3T3,-1.61%
C=C(C)C1=C[C@@]2(C)C(=CC1=O)CC[C@@H](O)[C@@H]2C,max response,CRL-7250,3.24%
same,outcome,HaCat [1],inactive
same,outcome,KB-3-1,inactive
same,outcome,HACAT [2],inactive
C=C1C(=O)OC2/C=C(\CO)CC/C=C(\C=O)C(O)C(OC(=O)C(C)CC)C12 (stereo not drawn),max response,CRL-7250,0.0349%
same,outcome,HaCat [1],inactive
same,outcome,KB-3-1,inactive
same,outcome,HACAT [2],inactive
O=C(NNc1nc2cc(F)ccc2n2cccc12)c1cnccn1,Potency,CRL-7250,1.3 µM (active)
same,Potency,HaCat [1],3.26 µM (active)
same,Potency,NIH3T3,4.11 µM (active)
CCN(Cc1cc(Nc2nc(C)cn3c(-c4cn[nH]c4)cnc23)sn1)C(C)(C)CO,Potency,CRL-7250,0.0731 µM (active)
same,Potency,HaCat [1],1.46 µM (active)
same,Potency,NIH3T3,0.461 µM (active)
NCC(CNc1nc(Nc2cccc(NC(=O)N3CCCC3)c2)ncc1I)C(=O)c1cccs1 (stereo not drawn),max response,CRL-7250,-26%
same,outcome,HaCat [1],inactive
same,Potency,KB-3-1,11.6 µM (active)
same,outcome,HACAT [2],inactive
Cc1cc(C(C)Nc2ccccc2C(=O)O)c2nc(N3CCOCC3)cc(=O)n2c1 (stereo not drawn),max response,CRL-7250,-22.4%
same,Potency,HaCat [1],7.31 µM (active)
same,Potency,NIH3T3,23.1 µM (active)
Cc1nc2c(C(F)(F)F)cccc2nc1-c1ccc(-c2cccc(S(C)(=O)=O)c2)cc1,max response,CRL-7250,-1.09%
same,max response,HaCat [1],-0.882%
same,max response,NIH3T3,-12.4%
CC(=O)Nc1nc(C)c(-c2nc(N3CCCC(O)C3)no2)s1 (stereo not drawn),Potency,CRL-7250,8.2 µM (active)
same,Potency,HaCat [1],4.11 µM (active)
same,Potency,NIH3T3,18.4 µM (active)
COc1cc(/C=N\NC(=O)c2ccc3c(c2)OCO3)ccc1OCc1ccccc1,max response,CRL-7250,3.71%
same,max response,HaCat [1],-3.21%
same,max response,NIH3T3,0.687%
CC(=O)Nc1cccc(Nc2ncnc(N3CCC(OCc4ccc(OC(F)(F)F)cc4)CC3)n2)c1C,Potency,CRL-7250,13 µM (active)
same,max response,HaCat [1],-26.7%
same,max response,NIH3T3,-3.89%
COc1cc(C(C)C)c(Oc2cnc(N)nc2N)cc1I,max response,CRL-7250,-1.85%
same,max response,HaCat [1],-19.2%
same,max response,NIH3T3,-1.33%
O=C(NCC1(c2nc(-c3ccccc3)cs2)CCOCC1)c1cccc(-c2noc(C(F)(F)F)n2)c1,max response,CRL-7250,-0.2%
same,outcome,HaCat [1],inactive
same,max response,KB-3-1,-10.2%
same,outcome,HACAT [2],inactive
CCCc1ccc(OCC(=O)N(Cc2nc(-c3cccnc3)no2)C(C)C)cc1,Potency,CRL-7250,23.1 µM (active)
same,max response,HaCat [1],-2.41%
same,max response,NIH3T3,-9.24%
COc1cc(O)c2c(c1)/C=C/C[C@H](O)[C@H](O)C(=O)/C=C\C[C@H](C)OC2=O,Potency,CRL-7250,16.4 µM (active)
same,Potency,HaCat [1],9.2 µM (active)
same,Potency,NIH3T3,5.8 µM (active)
O=C(NO)c1ccc(CC(=O)N(CCO)c2ccccc2)cc1,max response,CRL-7250,0.727%
same,outcome,HaCat [1],inactive
same,max response,NIH3T3,-4.33%
same,outcome,HACAT [2],inactive
CCN1C(C)(C)CC(Oc2ccc(C(=O)Nc3ccc(NC(=O)Nc4cc(C(C)(C)C)on4)cc3)nc2)CC1(C)C,max response,CRL-7250,-1.6%
same,outcome,HaCat [1],inactive
same,outcome,NIH3T3,inactive
same,outcome,HACAT [2],inactive
COc1ccc(-c2cnc3c(-c4cccc5ncccc45)cnn3c2)cc1,outcome,CRL-7250,inactive
same,outcome,HaCat [1],inactive
same,max response,NIH3T3,-19.7%
same,outcome,HACAT [2],inactive
N#CC(CCCN1CCN(/N=C/c2cccnc2)CC1)(c1ccccc1)c1ccccc1,max response,CRL-7250,-20.5%
same,max response,HaCat [1],-26.9%
same,max response,NIH3T3,-25.1%
